Bioassay records: PubChem BioAssay, National Center for Advancing Translational Sciences (NCATS)
In the library only some 21% were active in any assay of this set; here they are far more common.
IL-1B inflam inh – inflammasome signaling inhibition, IL-1 beta readout. THP-1 LPS/ATP IL-1B secretion, AlphaLISA, 16 h; active compounds read low. activity change, % at 57.5 µM. hit rate 4.7% among 360,000; in the data active means activity change below about -50%; inconclusive means mostly about -30% to -49%; further: on the % scale 0 is the no-effect control and ±100 the full control effect
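Secreted IL-1B measured by AlphaLISA bead assay after 16 h compound exposure of THP-1 cells; compounds (final up to 57.5 uM) added 1 h before LPS (250 ng/mL) and ATP (1.25 mM) stimulation; lower signal means less secretion.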
TDP1 cell CPT – DT40-hTDP1 cell growth loss with CPT. chicken DT40 Tdp1-/-;hTDP1 cells + 20 nM CPT, ATP luminescence, 48 h. Potency, µM (doses to about 46.2 µM), for inactives: top-dose activity change, negative = growth inhibition, usual class: inhibitors. hit rate 12% among 420,000; further: potency means the concentration at half of the fitted maximal effect; on the % scale 0 is the no-effect control and ±100 the full control effect; nearly all actives have a fitted effect of over 55% in size
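Chicken DT40 Tdp1-/- cells stably complemented with human TDP1 were seeded at 400 cells/well in medium containing 20 nM camptothecin, exposed to pin-transferred compounds, and grown at 37 °C for at least 48 hr. Viability was read as ATP luminescence.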
DRD3 antagonist – D3 dopamine receptor (human) antagonism. P35462. D3R cells, DiscoveRx beta-arrestin luminescence, antagonist mode; active compounds read low. max response, negative = inhibition, %. hit rate 2.5% among 360,000. AID 652054; in the data active means max response below about -50%; inconclusive means no clear call, values can overlap the other calls; further: on the % scale 0 is the no-effect control and ±100 the full control effect
Target sequence (P35462 whole entry, looked up): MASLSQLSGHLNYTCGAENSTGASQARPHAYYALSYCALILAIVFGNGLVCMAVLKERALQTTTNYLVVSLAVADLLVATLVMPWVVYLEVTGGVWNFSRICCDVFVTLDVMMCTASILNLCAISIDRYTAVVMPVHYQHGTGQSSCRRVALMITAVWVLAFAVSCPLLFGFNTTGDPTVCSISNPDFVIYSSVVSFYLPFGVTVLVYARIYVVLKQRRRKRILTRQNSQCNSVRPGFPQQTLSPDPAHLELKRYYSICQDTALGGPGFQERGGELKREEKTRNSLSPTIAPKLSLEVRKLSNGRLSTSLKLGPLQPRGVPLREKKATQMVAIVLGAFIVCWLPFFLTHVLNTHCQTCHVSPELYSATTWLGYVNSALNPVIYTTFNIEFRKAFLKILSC
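Cells expressing the human receptor were seeded at 1500 cells/well, incubated overnight at 37 degrees C in 5% CO2, then exposed to library compounds with dopamine controls for 90 minutes at 37 degrees C before luminescent detection.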
ClpP mod – qHTS Assay for Activators of ClpP. ATP-dependent Clp protease proteolytic subunit (Bacillus subtilis (strain 168)), P80244. purified B. subtilis ClpP, FRET peptide cleavage, 20 min. Potency, µM (highest dose often 57.5 µM), for inactives: top-dose activity change, negative = active. hit rate 1.9% among 340,000. AID 651965, 2013; active means well fitted falling curve with a large enough effect; inconclusive means small, poorly fitted or top-dose-only effect; inactive means no such curve, though single readings can be large or run the other way; further: potency means the concentration at half of the fitted maximal effect; the source files actives as falling curves though it sought activators and does not explain the sign; nearly all actives have a fitted effect of over 65% in size
Target sequence (P80244 whole entry, looked up): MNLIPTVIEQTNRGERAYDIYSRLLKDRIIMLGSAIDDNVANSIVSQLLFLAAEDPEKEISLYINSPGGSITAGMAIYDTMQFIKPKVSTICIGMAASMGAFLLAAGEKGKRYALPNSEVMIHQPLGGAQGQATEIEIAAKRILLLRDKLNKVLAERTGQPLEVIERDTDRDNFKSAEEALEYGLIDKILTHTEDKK
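FRET quenching reversal measured ClpP activation: 10 microg/mL B. subtilis ClpP at pH 8 with the FRET-FV decapeptide, read at 430 nm after 320 nm excitation. The 20-min minus 0-min signal was scaled between DMSO/no-enzyme wells and ADEP (5.8 microM final).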
TDP1 cell noCPT – qHTS for Inhibitors of human tyrosyl-DNA phosphodiesterase 1 (TDP1): qHTS in cells in absence of CPT; AID 686978, 2013; DT40 Tdp1-/- hTDP1 cells, no CPT, ATP luminescence, 48 h; hit rate 15% among 420,000; Potency, µM (series often up to 46.2 µM), for inactives: at the top dose activity change, negative = growth inhibition, usual class: inhibitors; further: potency means the concentration at half of the fitted maximal effect; on the % scale 0 is the no-effect control and ±100 the full control effect; nearly all actives have a fitted effect of over 55% in size
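Growth kinetics read by CellTiter-Glo luminescence after ≥48 hr at 37 °C. Cells: DT40 Tdp1-/- stably carrying human TDP1, 400 per well, compound exposure in the absence of CPT (DMSO vehicle).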
D3 ag – agonists of human D3 dopamine receptor; P35462; D3R DiscoveRx beta-arrestin cells, luminescence, 90 min; max activation, %; hit rate 0.58% among 410,000; AID 652048; in the data active means max activation above about 30%; further: 0% is about no effect
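Cells at 1500/well, incubated overnight, then treated with pinned compounds (dopamine as control) for 90 min at 37 degrees C. DiscoveRx reagent added for 30 - 60 minutes at room temperature; luminescence read.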
Active calls of the source: *; ? = inconclusive; . = no result given; [ ] = remark or other dose. Unless noted, the call rests on the fitted dose curve; in most records, active means well fitted inhibition curve with a large enough effect; inconclusive means small, poorly fitted or top-dose-only effect; inactive means flat fitted curve, though single readings scatter.

SMILES	IL-1B inflam inh	TDP1 cell CPT	DRD3 antagonist	ClpP mod	TDP1 cell noCPT	D3 ag
O=C(Nc1ccccc1Cl)c1ccc(-n2cccn2)c([N+](=O)[O-])c1	-83*	2%	-7	.	-16%	-11
CC(C)NC(=O)N1CC2(CCN(S(=O)(=O)c3ccccc3)CC2)C1	.	-1%	.	.	18%	.
CCOC(=O)C(Sc1cc(-c2ccccc2)nc2ncnn12)C(C)=O (stereo not drawn)	-19	?	-2	-3%	18µM*	-7
CC(=O)Nc1ccc(S(=O)(=O)O)c2cc(S(=O)(=O)O)c(N=Nc3ccc(N=Nc4ccc(S(=O)(=O)O)cc4)c4ccc(S(=O)(=O)O)cc34)c(O)c12	.	8.9µM*	.	0%	13µM*	.
COc1ccccc1CNC(=O)CSC(=S)N1CCCC1	-4	-19%	-13	-1%	-16%	-8
COc1ccccc1N1CCN(S(=O)(=O)c2ccc(F)c(C(=O)Nc3ccc(Cl)cc3C(F)(F)F)c2)CC1	.	?	.	-3%	21µM*	-7
CCCS(=O)(=O)NC(=O)C1(C)CCCN(C(=O)CCc2cccs2)C1 (stereo not drawn)	16	-10%	-16	-1%	-8%	2
CCOc1cc(C(=O)NN=C2CCCC2)cc(OCC)c1OCC	37	-7%	-51*	0%	16%	-12
Cc1ccc(C2=NN(C(=O)CCC(=O)O)C(c3cccs3)C2)cc1 (stereo not drawn)	8	-5%	6	-5%	24%	1
CN(Cc1ccccc1)C(=O)c1nc2ccccn2c1CN1CCc2sccc2C1	-94*	-22%	11	.	?	-1
COc1cccc(-c2sc3ccccc3c2-c2ccc(OCCN3CCCCC3)cc2)c1	?	?	-1	?	18µM*	-27
COc1cc2c(cc1OC)C(COc1cc(C)cc(C)c1)N(C(C)=O)CC2 (stereo not drawn)	-6	?	-15	-2%	?	-1
Cc1ccc(NC(=O)NCCCl)cc1S(=O)(=O)N1CCOCC1	3	-3%	19	0%	3%	-11
CC(C)(C)OC(=O)N1CCC[C@H]1c1nnc(SCc2ccc(Cl)cc2Cl)o1	?	?	-15	-3%	15µM*	-1
Cc1nn(C(C)C(=O)O)c(=O)c2ccccc12 (stereo not drawn)	7	28%	-2	.	-11%	-6
Cc1ccc(NC(=O)Cc2nc(CN(C)CC(=O)Nc3ccc(C)cc3)cs2)cc1	-15	-6%	11	2%	1%	8
COc1cc(-c2nc(SCC(=O)Nc3ccc(C)cc3)c(-c3ccc(F)cc3)[nH]2)cc(OC)c1OC	.	?	.	-26%	15µM*	-15
CC1(C)O[C@@H]2[C@H](O1)[C@@H](COS(=O)(=O)O)O[C@H]2n1c(=S)[nH]c2c(=O)[nH]c(N)nc21	14	2%	-18	0%	-7%	-6
COc1cccc(NC(=O)Cn2c(=O)n(-c3cccc(OC)c3)c(=O)c3c4c(sc32)CCCC4)c1	.	13µM*	.	0%	18µM*	4
CCCN(CCC(=O)Nc1ccccc1F)CC1CC1	10	-14%	?	1%	-10%	-9
Cc1cc(N2CCCCC2)nc2ccc(NC(=O)CCC(=O)N3CCN(c4ccccc4)CC3)cc12	.	?	.	4%	21µM*	6
COc1cc2[nH]c(=O)n(CCCC(=O)N3CCN(c4cccc(C(F)(F)F)c4)CC3)c(=O)c2cc1OC	.	4.6µM*	.	-10%	2.3µM*	-8
c1ccc2c(c1)c1ccccc1n1c(-c3ccc4c(c3)OCO4)nnc21	-57*	?	-5	0%	21µM*	-2
COc1ccc(-c2cn3nc(N4CCC(C(=O)Nc5ccccc5OC)CC4)sc3n2)cc1	.	?	.	-2%	?	1
COc1cccc(NC(=S)N(CCN(C)C)Cc2cccs2)c1	-22	6%	0	.	-20%	-6
SMILES	IL-1B inflam inh	TDP1 cell CPT	DRD3 antagonist	ClpP mod	TDP1 cell noCPT	D3 ag
O=C(NCc1cccnc1)c1cnn(-c2ncc3c(n2)-c2ccccc2CCC3)c1C1CC1	.	-16%[9.04 µM]	.	.	?	.
CC1CCC(NC(=O)C(Cc2ccccc2)n2cccc2)CC1 (stereo not drawn)	-26	?	7	-1%	?	-5
COc1cccc(NC(=O)Nc2cccs2)c1	5	?	2	-1%	?	3
O=C(O)C1CCC(N2C(=O)C3C4CCC(C4)C3C2=O)CC1 (stereo not drawn)	0	-6%	-10	-1%	24%	-2
Cc1ccc(/C=C/c2onc(C)c2S(=O)(=O)N2CCC(C(=O)Nc3ccc(Br)c(C)c3)CC2)cc1	.	-26%	.	-3%	-23%	-5
Cc1cccc(C)c1Nc1c(-c2ccsc2)nc2ccc(Cl)cn12	.	?	.	-19%	7.3µM*	3
COc1cccc(-c2ccc3c(N)c(C(=O)Nc4cc(C(F)(F)F)ccc4OC)sc3n2)c1	.	-17%	.	-5%	-12%	-7
COc1ccc(N(CC(=O)NCC(C)C)S(=O)(=O)c2ccccc2)cc1	2	-17%	3	.	-14%	4
O=C(Nc1ccc(F)cc1)C(c1cc2ccccc2o1)N1CCN(c2ccncc2)CC1 (stereo not drawn)	?	21µM*	23	-1%	23µM*	-2
O=C(O)CNC(=O)CNC(=O)CNC(=O)CSC(=O)c1ccccc1	.	-1%	.	.	-2%	-3
OC(c1ccc(Cl)c(F)c1)c1ncc(-c2cccc(C(F)(F)F)c2)[nH]1 (stereo not drawn)	0	?	-7	2%	23µM*	-3
NNC(=O)Cn1nc(Cc2ccccc2)n(N)c1=O	21	3%	1	1%	-6%	4
CCC(C)NC(=O)Cn1c(=O)ccc2cc(S(=O)(=O)N3CCCC3)ccc21 (stereo not drawn)	.	?	.	-12%	?	-2
COc1ccc(Nc2cc(NCCCO)c([N+](=O)[O-])c3nonc23)cc1	39	-25%	-9	-1%	1%	-4
CCCCCN1C=CC(=C2C(=O)c3ccccc3C2=O)C=C1	-18	13µM*	-7	0%	?	0
